The results in this text go back to PubChem BioAssay (Tox21).

Structures are written as SMILES. Results filed as inconclusive are left out. Where a call stands in place of a potency, no number is given. Unmarked numbers belong to inactive results. Active and inactive are the calls of the source. Calls follow the shape of the full dose curve.
Potency is read from the fitted curve at half-maximal effect.

Thyrotropin receptor (Homo sapiens), sequence (P16473 whole entry, looked up): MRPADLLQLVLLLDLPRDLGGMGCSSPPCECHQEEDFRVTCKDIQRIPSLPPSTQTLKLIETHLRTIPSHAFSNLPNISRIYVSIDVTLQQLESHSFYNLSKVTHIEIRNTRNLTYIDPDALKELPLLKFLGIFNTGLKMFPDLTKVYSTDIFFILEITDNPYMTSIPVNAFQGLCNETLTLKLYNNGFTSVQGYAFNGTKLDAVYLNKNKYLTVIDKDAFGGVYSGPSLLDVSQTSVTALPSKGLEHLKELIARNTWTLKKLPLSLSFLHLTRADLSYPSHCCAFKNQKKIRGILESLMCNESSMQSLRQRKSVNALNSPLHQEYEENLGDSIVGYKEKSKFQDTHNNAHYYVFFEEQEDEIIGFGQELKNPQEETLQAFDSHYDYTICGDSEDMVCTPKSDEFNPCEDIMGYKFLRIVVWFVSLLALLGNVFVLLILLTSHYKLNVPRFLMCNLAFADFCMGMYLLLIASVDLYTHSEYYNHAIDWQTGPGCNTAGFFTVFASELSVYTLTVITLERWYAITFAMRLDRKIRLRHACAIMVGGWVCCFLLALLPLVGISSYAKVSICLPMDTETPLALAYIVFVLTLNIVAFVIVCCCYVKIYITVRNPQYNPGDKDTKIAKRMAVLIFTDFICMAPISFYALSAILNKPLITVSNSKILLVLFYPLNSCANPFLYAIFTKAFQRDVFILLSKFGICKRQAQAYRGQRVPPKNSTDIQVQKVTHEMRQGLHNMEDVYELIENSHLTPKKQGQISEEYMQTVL

This test concerns the target Thyrotropin receptor (Homo sapiens) (UniProt P16473). The test can be described thus: qHTS assay to identify small molecule antagonists of the thyroid stimulating hormone receptor (TSHR) signaling pathway (AID 1259385). Also: nearly all actives have a fitted effect of over 20% in size. To be noted: TSHR-HEK293 cAMP HTRF, TSH-stimulated antagonist mode; series mostly up to 92.4 µM; activity change, negative = inhibition: at the top concentration. From the text: U.S. Tox21 Program National Center for Advancing Translational Sciences [NCATS] NIH Chemical Genomics Center [NCGC] U.S. Environmental Protection Agency [EPA] National Institutes of Environmental Health Sciences [NIEHS] National Toxicology Program [NTP] U.S. Food and Drug Administration [FDA] Tox21 Assay Overview: TSHR is the receptor for thyrotropin (thyroid stimulating hormone or TSH), a member of the glycoprotein hormone family. TSH is released by the anterior pituitary gland and is the main regulator of thyroid gland growth and development. Upon binding circulating thyrotropin, a G-protein signal cascade activates adenylyl cyclase and […] cAMP concentration is increased. cAMP is a key second messenger involved extensively in cellular signal transduction pathways associated with the majority of G-protein coupled receptors (GPCRs). The activation of these GPCRs by neurotransmitters, lipids, nucleotides, peptides and hormones results in the activation or the inhibition of plasma membrane-bound adenylate cyclase through heterotrimeric G-proteins. A cell-based TSHR assay can be used to screen chemical compounds that modulate TSHR either in agonist or antagonist mode.
Tox21 Assay Protocol Summary: TSHR-Hek293 cells were dispensed at 800 cells/4uL/well in 1536-well white plates using a Multidrop dispenser. After the assay plates were incubated at a 37C/5% CO2 incubator for 18 hrs, 23 nL of compounds dissolved in DMSO, positive controls or DMSO only was transferred to the assay plate by a pin tool, followed by 1 ul medium containing Ro20-1724. For the antagonist mode screening, 1 uL of TSH was added on the top of the cell/compound mixtures to achieve a final agonist concentration of 1.5 ng/mL. After 30 min of incubation at room temperature, 2.5 ul/well of cAMP-d2 and 2.5 ul/well of anti-cAMP-cryptate were added respectively into the assay plates using a Flying Reagent Dispenser. The plates were incubated at room temperature for 1 hr. The fluorescence intensity in the plates was measured using an Envision plate reader. Each test compound was measured at 15 concentrations and in triplicates.
Take `CCCCCC/C(C=O)=C\c1ccccc1`: the Potency entry is “inactive”.
Consider `O=C(CC(C(=O)OC1CCCCC1)S(=O)(=O)O)OC1CCCCC1` (stereo not given), for which the Potency result is “inactive”.
Still for that read-out and setting: the result for `CC1=CCC2CC1C2(C)C` (stereo not given) reads “inactive”; that for `CCCCC(CC)COC(=O)C(C#N)=C(c1ccccc1)c1ccccc1` (stereo not given), 61.1 µM (active); that for `C=CCOC(=O)c1ccccc1C(=O)OCC=C`, “inactive”.
For `CCCCCC1=CCCC1=O`, the Potency result was “inactive”.
Same read-out and setting: in the case of `CC(C)c1ccc(S(=O)(=O)O)cc1` it was “inactive”; in that of `COc1ccc(Cl)cc1C(=O)NCCc1ccc(S(=O)(=O)NC(=O)NC2CCCCC2)cc1`, “inactive”; in that of `COc1ccc(NC(C)=O)cc1N`, “inactive”.
Same read-out and setting: in the case of `COc1ccc2cc([C@H](C)C(=O)O)ccc2c1` it was “inactive”; in that of `Cc1occc(=O)c1O`, “inactive”.
On the same count and under the same terms, the result for `CCCCCOC(C)=O` reads “inactive”.
`COS(C)(=O)=O`: the Potency result was “inactive”.
On the same count and under the same terms, in the case of `CC(=O)Nc1ccccc1` it was “inactive”; in that of `CCCCC(CC)COC(=O)CCCCC(=O)OCC(CC)CCCC` (stereo not given), “inactive”.
Still for that read-out and setting: the result for `Cc1ccc(S(N)(=O)=O)cc1` reads “inactive”; that for `Cc1ccc(N(C)C)cc1`, “inactive”; that for `ON=C1CCCCC1`, “inactive”.
Consider `O=S(=O)(O)c1ccc2ccccc2c1`, for which the Potency result is “inactive”.
On the same count and under the same terms, the result for `CCCCCCCCCCCCc1ccccc1` reads “inactive”.
With `Cc1cc(C)c(C)cc1C`, the Potency result was “inactive”.
Same read-out and setting: the result for `COc1ccc(Nc2ccccc2)c(C)c1` reads “inactive”.
For the molecule `CN(C)CCC(c1ccc(Cl)cc1)c1ccccn1` (stereo not given), the “activity change, negative = inhibition” value is -7.16%.
Take `O=c1[nH]c(=O)n([C@H]2CCCO2)cc1F`: the Potency entry was “inactive”.
Same read-out and setting: the result for `Fc1ccc(Br)cc1` reads “inactive”; that for `O=c1[nH]nnc2ccccc12`, “inactive”; that for `COCCCOc1ccnc(CS(=O)c2nc3ccccc3[nH]2)c1C` (stereo not given), “inactive”.
Still for that read-out and setting: the result for `C=C(C)C(=O)O[C@H]1C[C@@H]2CC[C@@]1(C)C2(C)C` reads “inactive”.
On the same count and under the same terms, the result for `N[C@@H](Cc1cc(I)c(Oc2cc(I)c(O)c(I)c2)c(I)c1)C(=O)O` reads “inactive”; that for `c1ccc2c(c1)ccc1ccccc12`, “inactive”.
Take `CCCCN(CCCC)CCCC`: the Potency result was “inactive”.
As for `CCCCCCCCCCCCS`, the Potency entry is “inactive”.
On the same count and under the same terms, the result for `CC(=O)OCC(=O)[C@@]12N=C(C)O[C@@H]1C[C@H]1[C@@H]3CCC4=CC(=O)C=C[C@]4(C)[C@H]3[C@@H](O)C[C@@]12C` reads “inactive”; that for `CC[C@H](C)C(=O)O[C@H]1C[C@@H](C)C=C2C=C[C@H](C)[C@H](CC[C@@H]3C[C@@H](O)CC(=O)O3)[C@H]21`, “inactive”.
Consider `CN(C)CCCN`, for which the Potency result is “inactive”.
The same measure, in the same setting: in the case of `CCCCCCCCC/C=C/CC1CC(=O)OC1=O` (stereo not given) it was “inactive”; in that of `CCCCC(CC)COC(=O)CS` (stereo not given), “inactive”; in that of `CCCCCC(N)=O`, “inactive”.
On to `O=C(O)c1ccc(C(=O)O)cc1`, for which the Potency entry was “inactive”.
On the same count and under the same terms, the result for `CC1CCC(C(C)C)C(O)C1` (stereo not given) reads “inactive”.
